From PubChem BioAssay (NCI) come the findings set out here.

A short description of experiment [1]: NCI Yeast Anticancer Drug Screen. Data for the rad50 strain (AID 155).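 Note: 0% = growth of vehicle-only cultures of the same strain.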 The settings on record: S. cerevisiae rad50 strain growth inhibition; at 50.0 µM; stronger effect = higher value. In outline: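 Compounds were tested on a yeast strain with an engineered DNA damage repair alteration; the reported value is growth inhibition normalised to vehicle treatment.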
Experiment [2] in a line: NCI Yeast Anticancer Drug Screen. Data for the mec2-1 strain (AID 157). The settings on record: S. cerevisiae mec2-1 strain, at 50.0 µM, stronger effect = higher value. In outline: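 Vehicle-treated cultures served as reference for growth inhibition of compound-exposed mec2-1 yeast.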
Experiment [3] in a line: NCI Yeast Anticancer Drug Screen. Data for the sgs1 mgt1 strain (AID 161).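 Note: 0% = growth of cultures given vehicle only.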 As to conditions: S. cerevisiae sgs1 mgt1 strain, at 50.0 µM, stronger effect = higher value. In outline:
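Mutant yeast exposed to compound; growth scored against vehicle-only wells.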

A short description of experiment [4]: NCI Yeast Anticancer Drug Screen. Data for the cln2 rad14 strain (AID 165).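 Note: 0% = growth equal to vehicle treated cultures.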 The settings on record: S. cerevisiae cln2 rad14 strain, at 50.0 µM, stronger effect = higher value. In a few lines: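 Each compound was tested on cln2 rad14 yeast. Inhibition of growth was calculated against vehicle-exposed controls.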
Experiment [5] can be described thus: NCI Yeast Anticancer Drug Screen. Data for the bub3 strain (AID 167). As to conditions: S. cerevisiae bub3 mutant strain, at 50.0 µM, stronger effect = higher value. In a few lines:
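Growth of a checkpoint-deficient yeast mutant is measured after compound exposure. Values represent inhibition relative to vehicle.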

Experiment [6] in a line: NCI Yeast Anticancer Drug Screen. Data for the mlh1 rad18 strain (AID 175). As to conditions: S. cerevisiae mlh1 rad18 strain growth inhibition; at 50.0 µM; stronger effect = higher value. In a few lines: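 Vehicle-treated cultures served as the reference for growth inhibition in a yeast strain carrying DNA damage repair alterations exposed to each compound.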

The panel holds about 79,000 compounds, 15% with a hit somewhere; the sample as a whole holds those more often. A number with no mark means an inactive call. The source made the active and inactive calls. Cut-off read from the data, not from the text of the source: active = growth inhibition above about 70%; inactive = the rest.

Consider `C[S+](C)CCS(=O)(=O)[O-]`, for which the growth inhibition in experiment [1] was 10.3%; in experiment [2], -6.45%; in experiment [3], -2.1%; in experiment [4], -30.4%; in experiment [5] it was 4.95%; in experiment [6], -13.2%.
As to `Cn1c(=S)[nH]c2sc3c(c2c1=O)CCCCC3`, the growth inhibition in experiment [1] is 12.2%; in experiment [2] it was -0.6%; in experiment [3] it was 8.25%; in experiment [4] it was 6.65%; in experiment [5], -4.05%; in experiment [6], 8.4%.
`C#CCOCCC(C(=O)O)C(=O)O`: the growth inhibition in experiment [1] is 9.9%; in experiment [2], 5.45%; in experiment [3], 8.6%; in experiment [4], -1.7%; in experiment [5] it was 11.9%; in experiment [6] it was 2.7%.
Take `O=C(Cc1ccccc1)NCc1ccccc1Cl`: the growth inhibition in experiment [1] was -1.05%; in experiment [2] it was 9.2%; in experiment [3], 5.65%; in experiment [4] it was 0.05%; in experiment [5], 9.75%; in experiment [6] it was 6.05%.
Consider `CCCCCCCCCCCCCCCCOc1ccc2ccccc2c1`, for which the growth inhibition in experiment [1] is 4.15%; in experiment [2], -6.25%; in experiment [3], 14.9%; in experiment [4], -56.4%; in experiment [5] it was 10.2%; in experiment [6], 29.2%.
As for `CCOC(=O)OC1C(OC)OC2COC(c3ccccc3)OC2C1OC(=O)OCC` (stereo unspecified), the growth inhibition was -1.4% in experiment [1]; -13.3% in experiment [2]; -20% in experiment [3]; -15.7% in experiment [4]; -2.25% in experiment [5]; 11.4% in experiment [6].
In the case of `Nc1ccc2c(=O)[nH][nH]c2c1`, the growth inhibition in experiment [1] was -26.6%; in experiment [2] it was -40.5%; in experiment [3] it was -25%; in experiment [4], 10.8%; in experiment [5] it was -25.2%; in experiment [6], -9.2%.
With `CCN(CC)c1ccc(/C=N\NC(=S)N/N=C/c2ccc(N(CC)CC)cc2)cc1`, the growth inhibition in experiment [1] is -2.3%; in experiment [2], 0.85%; in experiment [3] it was 7.9%; in experiment [4] it was 33%; in experiment [5], -0.95%; in experiment [6], -1.1%.
On to `CC(=O)NC(C(=O)NC(CSCc1ccccc1)C(=O)O)=C(C)C` (stereo unspecified), for which the growth inhibition in experiment [1] was -2.05%; in experiment [2] it was -13.5%; in experiment [3], 8.9%; in experiment [4] it was 3.1%; in experiment [5], -36.4%; in experiment [6], -11.3%.
As to `Cc1cc(=O)n(Cc2ccccc2)n1-c1ccccc1`, the growth inhibition in experiment [1] was -11%; in experiment [2], 12.8%; in experiment [3], -0.4%; in experiment [4], 9.4%; in experiment [5], 1.2%; in experiment [6] it was -17%.
For `Cc1ccc(S(=O)(=O)CN2CCC(=O)c3ccccc32)cc1`, the growth inhibition was 20.4% in experiment [1]; 12.6% in experiment [2]; -6.4% in experiment [3]; 11.4% in experiment [4]; 15.4% in experiment [5]; 0.25% in experiment [6].
As to `COC(=O)C(=O)C(C(=O)C(=O)Nc1ccc([N+](=O)[O-])cc1)c1nc2ccccc2[nH]c1=O` (stereo unspecified), the growth inhibition in experiment [1] is 10.1%; in experiment [2], -5.95%; in experiment [3] it was 19.5%; in experiment [4] it was 15.4%; in experiment [5], 11.7%; in experiment [6] it was 29.5%.
On to `N#Cc1c(-c2ccco2)cc(-c2ccc(N)cc2)[nH]c1=O`, for which the growth inhibition in experiment [1] is -0.6%; in experiment [2], 4.7%; in experiment [3], 17.7%; in experiment [4] it was 15.8%; in experiment [5] it was -8.9%; in experiment [6] it was 6.9%.
As for `C=C(S(=O)(=O)c1ccccc1)S(=O)(=O)c1ccccc1` (tested in a mixture with another compound), the growth inhibition in experiment [1] was 92.8% (active); in experiment [2], 97.3% (active); in experiment [3], 96.4% (active); in experiment [4], 98% (active); in experiment [5] it was 97.8% (active); in experiment [6] it was 94.9% (active).
Take `CCCCCCCCCSCCS`: the growth inhibition in experiment [1] was -14.1%; in experiment [2] it was 7.4%; in experiment [3], 2%; in experiment [4], -16.2%; in experiment [5], -19.4%; in experiment [6] it was -22.2%.
Turning to `COc1cc(C(=O)N=Nc2c(O)[nH]c3ccc(Br)cc23)cc(OC)c1OC`, the growth inhibition in experiment [1] is 3.55%; in experiment [2] it was -16.6%; in experiment [3], -7.1%; in experiment [4], -1.9%; in experiment [5] it was 2%; in experiment [6], -3.1%.
On to `O=C(O)C1CC(O)c2ccccc2C1c1ccccc1` (stereo unspecified), for which the growth inhibition in experiment [1] is -2.65%; in experiment [2], -1.15%; in experiment [3], -11.4%; in experiment [4], 22.6%; in experiment [5], 5.1%; in experiment [6] it was -17.3%.
With `CCN(CC)CC(O)c1ccc2ccccc2c1` (stereo unspecified), the growth inhibition is 47.6% in experiment [1]; 13.2% in experiment [2]; 25.8% in experiment [3]; -21.2% in experiment [4]; 22.4% in experiment [5]; 40.9% in experiment [6].
Take `CCN(CC)CCO/N=C(\c1ccccc1)c1ccccn1`: the growth inhibition in experiment [1] is 4.6%; in experiment [2] it was -5.95%; in experiment [3] it was 16.9%; in experiment [4] it was -78.3%; in experiment [5], 10.7%; in experiment [6], 1.2%.
Consider `Cc1cc(OCCCCCCC[N+](C)(C)Cc2ccc([N+](=O)[O-])o2)c(C(C)C)cc1Cl`, for which the growth inhibition was 99.6% (active) in experiment [1]; 99.8% (active) in experiment [2]; 99.8% (active) in experiment [3]; 99.6% (active) in experiment [4]; 99.5% (active) in experiment [5]; 99.7% (active) in experiment [6].
`O=C(NCCCCCCNC(=O)Nc1cccc2ccccc12)Nc1cccc2ccccc12`: the growth inhibition is -13.9% in experiment [1]; -14.4% in experiment [2]; 7.05% in experiment [3]; -7.75% in experiment [4]; -2.3% in experiment [5]; -13.6% in experiment [6].
